Measurements from ChEMBL document CHEMBL1961873, “Compounds: GSK PKIS; Assays: Nanosyn kinase panel” (2012).
Values joined by “and” are separate entries in the source; they are usually repeats but may differ in a detail not shown here. Equal entries are not always repeated.

What was measured:
[1] = biological target: RAC-alpha serine/threonine-protein kinase (Homo sapiens) (UniProt P31749); details: at 0.1 µM
[2] = biological target: RAC-alpha serine/threonine-protein kinase (Homo sapiens) (UniProt P31749); details: at 1 µM
[3] = biological target: RAC-beta serine/threonine-protein kinase (Homo sapiens) (UniProt P31751); details: at 0.1 µM
Sequence of RAC-beta serine/threonine-protein kinase (Homo sapiens) (P31751 whole entry): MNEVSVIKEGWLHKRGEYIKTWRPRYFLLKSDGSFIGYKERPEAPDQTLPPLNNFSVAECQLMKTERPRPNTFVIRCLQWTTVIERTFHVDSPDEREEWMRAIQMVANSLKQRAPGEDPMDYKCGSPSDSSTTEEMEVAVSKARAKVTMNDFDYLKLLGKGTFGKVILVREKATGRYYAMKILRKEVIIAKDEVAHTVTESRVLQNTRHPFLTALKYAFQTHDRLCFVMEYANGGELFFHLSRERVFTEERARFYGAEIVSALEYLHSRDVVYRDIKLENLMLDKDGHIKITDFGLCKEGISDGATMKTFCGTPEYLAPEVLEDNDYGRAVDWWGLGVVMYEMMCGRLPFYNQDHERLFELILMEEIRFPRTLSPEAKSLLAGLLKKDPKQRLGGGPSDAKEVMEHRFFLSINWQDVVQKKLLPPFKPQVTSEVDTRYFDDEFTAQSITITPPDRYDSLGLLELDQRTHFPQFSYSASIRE

[4] = biological target: RAC-beta serine/threonine-protein kinase (Homo sapiens) (UniProt P31751); details: at 1 µM
[5] = biological target: RAC-gamma serine/threonine-protein kinase (Homo sapiens) (UniProt Q9Y243); details: at 0.1 µM
Sequence of RAC-gamma serine/threonine-protein kinase (Homo sapiens) (Q9Y243 whole entry): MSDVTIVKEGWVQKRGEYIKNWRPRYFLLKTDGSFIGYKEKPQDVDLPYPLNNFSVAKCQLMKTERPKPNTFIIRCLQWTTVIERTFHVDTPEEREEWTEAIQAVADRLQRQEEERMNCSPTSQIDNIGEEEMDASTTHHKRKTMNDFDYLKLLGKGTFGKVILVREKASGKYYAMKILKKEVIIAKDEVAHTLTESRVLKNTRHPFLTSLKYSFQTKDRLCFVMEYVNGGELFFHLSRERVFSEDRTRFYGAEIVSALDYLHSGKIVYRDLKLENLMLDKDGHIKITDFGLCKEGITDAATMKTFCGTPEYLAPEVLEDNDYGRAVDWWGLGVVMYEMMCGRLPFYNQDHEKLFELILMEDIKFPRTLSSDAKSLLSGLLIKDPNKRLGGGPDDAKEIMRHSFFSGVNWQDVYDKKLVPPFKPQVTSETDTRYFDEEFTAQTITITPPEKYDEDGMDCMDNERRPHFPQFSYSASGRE

[6] = biological target: RAC-gamma serine/threonine-protein kinase (Homo sapiens) (UniProt Q9Y243); details: at 1 µM
[7] = biological target: G protein-coupled receptor kinase 6 (Homo sapiens) (UniProt P43250); details: at 0.1 µM
Sequence of G protein-coupled receptor kinase 6 (Homo sapiens) (P43250 whole entry, looked up): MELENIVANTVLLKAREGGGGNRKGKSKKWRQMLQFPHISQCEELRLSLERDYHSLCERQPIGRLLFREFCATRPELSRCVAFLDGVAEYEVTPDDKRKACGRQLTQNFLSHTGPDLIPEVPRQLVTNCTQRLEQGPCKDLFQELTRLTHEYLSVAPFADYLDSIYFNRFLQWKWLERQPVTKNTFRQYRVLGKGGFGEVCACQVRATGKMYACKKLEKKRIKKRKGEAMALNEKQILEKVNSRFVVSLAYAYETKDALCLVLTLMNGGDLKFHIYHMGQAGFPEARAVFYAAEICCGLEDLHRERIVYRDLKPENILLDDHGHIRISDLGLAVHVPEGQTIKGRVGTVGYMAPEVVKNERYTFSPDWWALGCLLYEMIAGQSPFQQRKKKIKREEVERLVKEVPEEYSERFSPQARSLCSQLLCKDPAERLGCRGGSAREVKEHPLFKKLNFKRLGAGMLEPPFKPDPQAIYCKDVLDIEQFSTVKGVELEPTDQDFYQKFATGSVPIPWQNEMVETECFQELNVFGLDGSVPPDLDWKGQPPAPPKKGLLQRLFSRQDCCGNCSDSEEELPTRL

[8] = biological target: G protein-coupled receptor kinase 6 (Homo sapiens) (UniProt P43250); details: at 1 µM
[9] = biological target: T1, Rhodopsin kinase GRK7 (Homo sapiens) (UniProt Q8WTQ7); details: at 0.1 µM
T1 sequence (whole entry): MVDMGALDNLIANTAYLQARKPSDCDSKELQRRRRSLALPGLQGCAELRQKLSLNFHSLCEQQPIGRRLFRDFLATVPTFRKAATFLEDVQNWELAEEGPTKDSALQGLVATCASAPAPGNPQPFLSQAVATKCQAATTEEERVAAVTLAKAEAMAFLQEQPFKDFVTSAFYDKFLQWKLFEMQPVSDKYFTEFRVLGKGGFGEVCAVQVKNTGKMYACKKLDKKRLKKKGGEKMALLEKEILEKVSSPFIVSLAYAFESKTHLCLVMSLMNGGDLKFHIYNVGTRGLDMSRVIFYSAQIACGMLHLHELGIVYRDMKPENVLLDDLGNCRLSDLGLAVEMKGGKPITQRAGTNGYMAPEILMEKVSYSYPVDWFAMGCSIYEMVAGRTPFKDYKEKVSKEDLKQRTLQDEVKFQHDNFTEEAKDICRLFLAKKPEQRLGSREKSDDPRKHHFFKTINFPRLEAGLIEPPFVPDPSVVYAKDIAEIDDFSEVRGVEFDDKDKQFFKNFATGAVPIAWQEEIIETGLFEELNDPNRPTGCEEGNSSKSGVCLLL

[10] = biological target: T1, Rhodopsin kinase GRK7 (Homo sapiens); details: at 1 µM

Sequence of RAC-alpha serine/threonine-protein kinase (Homo sapiens) (P31749 whole entry): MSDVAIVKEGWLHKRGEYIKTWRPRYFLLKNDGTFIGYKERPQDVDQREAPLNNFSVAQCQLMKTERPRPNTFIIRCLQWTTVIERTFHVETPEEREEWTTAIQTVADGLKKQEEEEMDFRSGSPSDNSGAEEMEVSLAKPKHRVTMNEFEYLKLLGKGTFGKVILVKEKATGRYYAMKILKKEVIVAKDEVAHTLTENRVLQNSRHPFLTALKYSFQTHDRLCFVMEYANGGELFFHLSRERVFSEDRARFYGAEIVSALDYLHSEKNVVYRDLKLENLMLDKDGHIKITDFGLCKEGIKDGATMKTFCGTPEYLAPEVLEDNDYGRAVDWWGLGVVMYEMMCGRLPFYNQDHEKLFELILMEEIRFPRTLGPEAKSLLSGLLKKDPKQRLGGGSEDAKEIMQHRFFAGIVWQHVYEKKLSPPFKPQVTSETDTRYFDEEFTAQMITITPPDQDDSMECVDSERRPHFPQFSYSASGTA

Structure (SMILES) | inhibition [1] | inhibition [2] | inhibition [3] | inhibition [4] | inhibition [5] | inhibition [6] | inhibition [7] | inhibition [8] | inhibition [9] | inhibition [10]
COc1cc(Nc2ncc(-c3ccccc3)o2)cc(OC)c1 | 1.36% | 1.33% | 1.9% | 2.08% | 0.79% | 3.26% | 0.04% | -0.63% | 19.2% | 18.7%
COC(=O)Nc1nc2cc(Oc3ccc(NC(=O)Nc4ccccc4)cc3)ccc2[nH]1 | 0.35% | 0.28% | 1.44% | 1.16% | 2.24% | 0.78% | 3.76% | 10.8% | 4.75% | 15.2%
Nc1nonc1-c1nc2cnccc2n1C1CC1 | 1.26% and -2.25% | 8.06% and 5.34% | 2.53% and -2.31% | 5.04% and 2.15% | 1.66% and -2.03% | 6.38% and 2.16% | 0.65% and 3.64% | 6.46% and 11.6% | -3.85% and 3.25% | -0.48% and 7.79%
CNC(=O)c1cncc(/C=C/c2ccccc2C)c1 | 0.63% | 1.08% | 2.41% | 2.34% | 1.3% | 1.52% | 3.92% | 8.41% | 3.15% | 0.44%
COC(=O)Nc1nc2ccc(Oc3ccc(NC(=O)Nc4cc(C(F)(F)F)ccc4F)cc3)cc2s1 | -0.37% | -0.66% | -0.14% | -0.64% | 1.34% | -0.4% | -1.28% | -1.53% | -0.68% | 6.1%
CS(=O)(=O)CCNCc1ccc(-c2ccc3ncnc(Nc4ccc(OCc5ccccc5)cc4)c3c2)o1 | 0.6% | 0.62% | 0.5% | 1.64% | 0.25% | 2% | 3.01% | 3.33% | 4.51% | 4.87%
Cc1c2ccc(N(C)c3ccnc(Nc4cccc(S(N)(=O)=O)c4)n3)cc2nn1C | -2.15% | -4.81% | -2.16% | -3.49% | -0.07% | -4.61% | -0.96% | 1.02% | 3.31% | 8.97%
NS(=O)(=O)c1cccc(N/C=C2\C(=O)Nc3ccccc32)c1 | 0.57% | 0.97% | 1.32% | 1.98% | 1.37% | 0.33% | 3.98% | 11.5% | 2.36% | 9.13%
CS(=O)(=O)Nc1ccc(-c2ccc3c(NC(=O)C4CC4)n[nH]c3c2)cc1 | 1.74% | 2.3% | 1.58% | 4.27% | 3.61% | 0.93% | 2.24% | 1.55% | 5.28% | 2.36%
COc1ccc(Nc2ncc(-c3ccccc3)o2)cc1OC | -0.43% | 0% | -0.16% | 0.11% | -0.29% | 1.24% | -1.81% | -1.23% | -1.93% | 1.56%
CCn1c(-c2nonc2N)nc2cncc(C(=O)NCCNC)c21 | 1.98% | 17.7% | 3.28% | 10.5% | 4.31% | 26.2% | -0.59% | 5.57% | 9.46% | 7.46%
COc1cc(N2CCN(C(C)C)CC2)ccc1Nc1nc(Nc2cccc(F)c2C(=O)O)c2cc[nH]c2n1 | 0.12% | 0.67% | 1.27% | 1.08% | 0.73% | 2.08% | 6.59% | 10.8% | 3.79% | 5.95%
O=C(Nc1n[nH]c2nnc(-c3cccnc3)cc12)C1CC1 | -0.73% | -0.67% | -0.56% | 0.1% | -0.57% | 5.03% | 3.53% | 0.48% | 2.31% | -1.4%
CC1=C(C(=O)Nc2ccc3[nH]nc(C)c3c2)C(c2ccc(C(F)(F)F)cc2)CC(=O)N1 (stereo not given) | 1.17% | 1.18% | 0.84% | 1.11% | 0.54% | 2.53% | 3.68% | 14.7% | 0.8% | -5%
c1ccc(-c2n[nH]cc2-c2ccnc(-c3ccc(OCCn4ccnc4)cc3)c2)nc1 | -1.55% | 0.14% | -0.98% | 0.73% | -0.34% | 1.01% | 1.73% | 4.13% | -0.12% | 4.02%
